Source: PubChem
A selection: hits, their analogues and other compounds. The true share with any hit is near 3.9%.
AHR act = human AHR activation; P35869; AHR-responsive luciferase reporter cells, luminescence; activation, % at 5 µM; hit rate 2.5% among 320,000; in the data active = activation above about 47%;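 also: 0% = vehicle wells and 100% = reference agonist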
sPLA2-III inh = Inhibits HGIII-sPLA2 liposome hydrolysis, primary screen; Q9NZ20; QFRET BODIPY PC-A2 liposome hydrolysis, fluorescence; inhibition, % at 12.2 µM; hit rate 0.56% among 370,000;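 active = inhibition above mean plus 3 SD of compounds lying within the high and low control bounds, cut at about 19% in these data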;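 also: 0% = median of test compound wells and 100% = no enzyme DMSO wells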
PLCb3 inh = inhibitors of human phospholipase C beta3; inhibition, % at 12.2 µM; hit rate 0.18% among 370,000; Purified PLC-beta3, fluorogenic substrate, fluorescence; Q01970; AID 720704; in the data active = inhibition above about 11%;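 also: 0% = median of compound wells on plate and 100% = full blocker control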
Yeast superoxide = yeast age-related superoxide inhibition as caloric restriction mimetic | S. cerevisiae aged cells, superoxide DHE fluorescence; stronger effect = lower value | superoxide response (% of plate mean), % at 10 µM | hit rate 0.18% among 330,000;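 active = superoxide response under a set limit, about three screen SD below normal, cut at about 65% in these data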;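 also: yeast aged for seven days with compound at 30 °C before DHE staining; 100% = average MFI of all compound-treated wells on the plate with controls excluded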
HIF act = HIF pathway transcriptional activation; hit rate 0.32% among 300,000; AID 1910; activation, % at 7.5 µM (by protocol); U2OS HRE-luciferase reporter, luminescence; normalized: DMSO 0%, desferrioxamine 100%;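 active = mean activation of at least 10% of the iron chelator positive control signal, with at least half of replicates also reaching 10%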
PLCg1 inh = PLC-gamma1 (human) inhibition, primary screen | P19174 | purified PLC-gamma1, fluorogenic substrate, fluorescence | inhibition, % at 12.2 µM | hit rate 0.84% among 370,000 | AID 720700; in the data active = inhibition above about 9.5%
AHR act cf = confirmation of human aryl hydrocarbon receptor activators | activation, % at 9 µM | human cells, AHR-responsive luciferase reporter, luminescence | shares compounds with AHR act | hit rate 87% among 2,300; in the data active = activation above about 49%;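 also: HepG2 hepatoma cells carrying a DRE-driven firefly luciferase reporter; 0% = vehicle wells and 100% = reference agonist wells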
PXR counter = counter-screen for AHR activators: human PXR activators; cell-based PXR reporter, luciferase luminescence; activation, % at 11.6 µM; hit rate 88% among 2,300; shares compounds with AHR act; in the data active = activation above about 11%;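 also: human hepatoma DPX-2 cells expressing full-length human PXR; 0% = DMSO and 100% = reference agonist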
Active calls of the source: *; i = inactive; x = not tested or not shown.

SMILES	AHR act	sPLA2-III inh	PLCb3 inh	Yeast superoxide	HIF act	PLCg1 inh	AHR act cf	PXR counter
Cn1c(CSCc2ccc(Cl)c(Cl)c2)n[nH]c1=S	-9	8	2	85	0	-4	x	x
CCCCN(CC)C(=O)CSc1nc2n[nH]c(C)c2c(=N)n1-c1cccc(C)c1	86*	-12	-18	90	0	-19	46	147*
COc1ccccc1OCc1nc(C#N)c(N2CC(C)CC(C)C2)o1 (stereo not given)	91*	-5	3	96	0	2	86*	86*
O=C(CCN1CCOCC1)c1ccc(N2CCCCC2)cc1	-9	15	-16	88	x	-11	x	x
COc1ccc(Cn2c(=O)c3[nH]cnc3n(-c3ccccc3C)c2=O)cc1	1	-9	-8	115	0	2	x	x
Clc1ccc(-c2cn3cc(Br)ccc3n2)cc1Cl	90*	14	-1	95	0	-1	137*	16*
C/C=C/COC(=O)c1[nH]c2c(c1C)C(=O)CC(c1ccco1)C2 (stereo not given)	116*	5	-45	97	3	-30	41	197*
CC(C)(C)c1cc(NCCCn2ccnc2)n2ncc(-c3ccccc3)c2n1	15	-27	-386	96	4	-243	x	x
CCc1cc2cc(OC)ccc2nc1SCC(=O)NNC(=O)c1ccco1	82*	-7	2	121	0	3	16	14*
c1ccc(-c2ccc(-c3csnn3)cc2)cc1	86*	1	1	99	3	2	96*	17*
COc1ccc(NC(=O)CSc2nnc(-c3ccccc3Cl)n2Cc2ccco2)c(OC)c1	1	-10	7	89	-1	5	x	x
CC(C)(C)OC(=O)N1CCC(N[C@@H](Cc2ccccc2)C(=O)NCC(c2ccccc2)c2ccccc2)(C(=O)NC2CCCCC2)CC1	x	-1	1	x	x	0	x	x
COc1ccc(-c2[nH]c(-c3ccc(C)cc3)nc2SCC(=O)NC2CCCC2)cc1	104*	9	-2	117	0	-2	88*	86*
Nc1cc(Cl)nc(N/N=C/c2ccc([N+](=O)[O-])cc2)n1	5	-2	2	110	0	1	x	x
Clc1ccccc1Nc1nc(-c2cccnc2)cs1	114*	-1	-2	97	4	3	129*	16*
Cc1nc(NC(=O)c2ccc(Cl)cc2)nc2cc3c(cc12)OCO3	91*	12	-4	93	0	0	71*	17*
Cc1cc(C)c2c3c(sc2n1)C(=O)N(c1ccccc1C)CC(=O)N3	-2	17	3	90	0	4	x	x
Fc1ccc(-c2csc(NC(=S)Nc3ccccc3)n2)cc1	84*	3	-3	91	1	3	79*	32*
CCC(Sc1nc2ccncc2[nH]1)C(=O)Nc1cc(Cl)ccc1C (stereo not given)	3	-25	2	112	0	8	x	x
Cc1cn2c(N)c(/C=C3\C=Nc4ccccc43)c(=O)nc2s1	111*	-12	-9	91	3	-1	116*	20*
COC(=O)[C@]12C[C@H](CC(=O)NCCC(C)C)C(=O)N(CCC3=CCCCC3)C1=C[C@H](C1CCCC1)O[C@@H]2C	x	-10	2	x	x	-1	x	x
CN(C)C(=O)CCc1ccc2c3c([nH]c2c1)[C@]1(C)[C@@H](C(=O)N2CCOCC2)C[C@H](CC(=O)NCCCn2ccnc2)C(=O)N1CC3	x	-2	1	116	x	-3	x	x
Cc1ccc(NC2(C(N)=O)CCCC2)cc1	x	7	4	x	x	1	x	x
O=C1c2cccc3cccc(c23)C(=O)N1CCN1CCN(C(=S)Nc2ccccc2)CC1	98*	6	-2	105	-1	-2	101*	98*
Brc1ccccc1C1Cc2nnccc2CN1 (stereo not given)	x	-1	-1	x	x	-3	x	x
